Assay outcomes from PubChem BioAssay.
FEN1 inhibitor = inhibitors of human flap endonuclease 1. AID 588795. actives 0.35% (n = 390,000). Potency, µM (doses to about 114 µM), most hits filed as inhibitors. Recombinant FEN1 flap cleavage, fluorescence, 15 min; also: nearly all actives have a fitted effect of over 65% in size
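Potency values derive from four-parameter Hill fits of normalized qHTS data. The reaction used 10 nM FEN1 preincubated 15 min at room temperature with compound, then 50 nM DNA substrate, read at 0 and 15 min.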
WRN helicase inh = inhibitors of human WRN helicase; Q14191; WRN helicase unwinding, fluorescent forked duplex, kinetic; Potency, µM (highest dose often 114 µM), actives largely listed as inhibitors; actives 0.46% (n = 360,000); also: nearly all actives have a fitted effect of over 55% in size
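Enzyme (20 nM final) and test compound sit together 15 min at room temperature before substrate addition. Substrate is a single-forked duplex oligonucleotide (100 nM) labelled with fluorophore and quencher, with 2 mM ATP; helicase unwinding raises red fluorescence, read kinetically.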
POLH inh = inhibitors of human DNA polymerase eta; Q9Y253; recombinant Pol eta, fluorescent DNA replication assay; Potency, µM (doses to about 114 µM), usual class: inhibitors; actives 1.2% (n = 390,000)
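Fluorescent replication assay: 50 nM final substrate added after a 15 min room-temperature compound preincubation with 10 nM enzyme. Signal taken at 0 min and again at 10 min.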
Pol iota inh = blocks human DNA polymerase iota activity; Q9UNA4; Pol iota fluorescent replication assay, 10 min; Potency, µM (series often up to 115 µM), most hits filed as inhibitors; actives 1% (n = 390,000)
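Fluorescent replication assay read twice, at 0 min and 10 min after adding 50 nM (final) substrate. Enzyme (10 nM) and compounds were first incubated 15 min at room temperature; enzyme-free buffer wells were negative controls.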
POLK inh = DNA polymerase kappa (human) inhibition; Q9UBT6; purified Pol kappa, fluorescent DNA synthesis assay, 10 min; Potency, µM (doses to about 107 µM), most hits filed as inhibitors; actives 0.53% (n = 400,000); AID 588579
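First, compounds were pin-transferred onto 10 nM Pol kappa. After 15 min at room temperature, substrate was added to 50 nM final. Fluorescence was then measured kinetically at 0 and 10 min.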
POLB inh = DNA polymerase beta (human) inhibition | Pol beta primer extension/strand displacement, fluorescence kinetic | Potency, µM (series often up to 114 µM), most hits filed as inhibitors | actives 1.3% (n = 340,000) | AID 485314
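10 nM enzyme + cpd, 15 min RT; start with substrate 50 nM final; read 0 min and after 10 min RT. Corrected, normalized data; 4-parameter Hill curve fit.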
Large screens that a line does not name were inactive. Most compounds without a hit are left out; they make up all but 2.4% or so of the library. Calls follow the shape of the dose curve; as a rule, active = well fitted curve in the direction sought with a large enough effect; inconclusive = small, poorly fitted or top-dose-only effect, or another doubt; inactive = no such curve, though single readings can be large; an effect the other way counts as inactive or inconclusive.

CN(c1ccccc1)S(=O)(=O)c1nnc(NC(=O)COc2ccccc2)s1	POLH inh inconclusive, Pol iota inh 79µM, POLB inh inconclusive
Cc1ccc([N+](=O)[O-])cc1-c1ccc(/C=C(\C#N)c2[nH]nc(N)c2C#N)o1	FEN1 inhibitor inconclusive, WRN helicase inh inconclusive, POLH inh inconclusive, Pol iota inh 56.2µM, POLK inh inconclusive, POLB inh 6.31µM
CC(=O)c1ccc(S(=O)(=O)Nc2ccc(C(=O)N(C)CC(=O)Nc3cccc(C)c3C)cc2)cc1	POLH inh 32µM, Pol iota inh inconclusive, POLK inh inconclusive (no result: POLB inh)
O=C(O)Cn1cc(/C=c2/sc3nc4ccccc4n3c2=O)c2ccccc21	FEN1 inhibitor inconclusive, WRN helicase inh inconclusive, POLH inh 79µM, POLK inh inconclusive
COc1ccccc1NC(=O)CCc1nc2sc3c(c2c(=O)[nH]1)CCCC3	POLH inh 50µM, Pol iota inh 25µM, POLK inh inconclusive (no result: POLB inh)
CCOC(=O)C1c2cccc(O)c2CCN1C(C)=O (configuration not stated)	POLH inh inconclusive (no result: FEN1 inhibitor, Pol iota inh, POLK inh, POLB inh)
COc1ccc(C2C(C(C)=O)=C(C)N=c3s/c(=C/c4ccc5c(c4)OCO5)c(=O)n32)cc1 (configuration not stated)	POLB inh 11µM (no result: FEN1 inhibitor, WRN helicase inh, POLH inh, Pol iota inh, POLK inh)
CCCOc1ccc(C(C)=O)cc1CSc1nc(O)cc(=O)[nH]1	Pol iota inh 35.5µM, POLK inh inconclusive, POLB inh inconclusive
CCN(c1ccc(NC(=O)COC(=O)/C=C/c2ccco2)cc1)C(C)C	none (no result: POLB inh)
COc1ccc(/C=N/NC(=O)C(O)(c2ccccc2)c2ccccc2)cc1OC	POLB inh 14.1µM
COC(=O)c1ccccc1NC(=O)c1cc2ccccn2n1	POLB inh inconclusive (no result: WRN helicase inh)
CN1C(=O)[C@H]2[C@@H](c3ccc(C(F)(F)F)cc3)N[C@]3(CCCN(Cc4cccn4C)C3=O)[C@H]2C1=O	none (no result: FEN1 inhibitor, Pol iota inh, POLK inh, POLB inh)
CC(C)(C)n1ncc2c(=O)n(Cc3ccccc3-c3ccccc3)cnc21	none (no result: WRN helicase inh, POLH inh, POLB inh)
CCN(C(=O)COC(=O)c1cc2c(s1)CCC(C)C2)c1c(N)n(Cc2ccccc2)c(=O)[nH]c1=O (configuration not stated)	POLH inh inconclusive, Pol iota inh inconclusive (no result: POLB inh)
COc1ccccc1OCC(=O)Nc1sc2c(c1C(N)=O)CCC2	POLH inh inconclusive, Pol iota inh inconclusive, POLK inh inconclusive (no result: POLB inh)
CCOc1ccc(NC(=O)Nc2ccc3c(c2)CCC3)cc1	POLB inh 25.1µM
CCOc1ccc(Br)cc1C1C(C(=O)OC)=C(C)NC2=C1C(=O)c1ccccc12 (configuration not stated)	none (no result: WRN helicase inh)
COc1ccccc1/C=C/C=N/NC(=O)Cc1cccn1C	POLH inh inconclusive, Pol iota inh 50.1µM
CC1(S(=O)(=O)O)CC(=O)c2ccccc2C1=O (configuration not stated)	FEN1 inhibitor inconclusive, POLH inh inconclusive, Pol iota inh 6.3µM, POLB inh inconclusive
Cc1ccccc1N1CC(C(=O)Nc2ccc(S(=O)(=O)NCC3CCCO3)cc2)CC1=O (configuration not stated)	none
O=C(NCCCN1CCCC1=O)c1ccc2c(=O)n(Cc3ccco3)c(=S)[nH]c2c1	Pol iota inh inconclusive, POLB inh 32µM
COc1cc(C(=O)NNC(=O)c2ccc(NC(C)=O)cc2)cc(OC)c1OC	none
Cc1ccc(S(=O)(=O)c2c(N)n(CCCN(C)C)c3nc4ccccc4nc23)cc1	none
CC(C)CNC1=CC(=O)CC(c2ccco2)C1 (configuration not stated)	POLH inh inconclusive, Pol iota inh 28.2µM, POLK inh inconclusive, POLB inh 28.2µM
CSCC[C@H](NC(=O)[C@H](CC(C)C)NC(=O)CNC(=O)[C@H](Cc1ccccc1)NC(=O)[C@H](Cc1ccccc1)NC(=O)[C@H](CCC(N)=O)NC(=O)[C@H](CCC(N)=O)NC(=O)[C@@H]1CCCN1C(=O)[C@H](CCCCN)NC(=O)[C@@H]1CCCN1C(=O)[C@H](CCCN=C(N)N)NC(=O)CCCCC1SCC2NC(=O)NC21)C(N)=O (some centres not stated)	none (no result: FEN1 inhibitor, WRN helicase inh, POLH inh, Pol iota inh, POLB inh)
O=C(O)c1ccccc1N=Nc1c(O)[nH]c2ccc([N+](=O)[O-])cc12	FEN1 inhibitor inconclusive, WRN helicase inh inconclusive, POLH inh 22µM, Pol iota inh inconclusive, POLB inh 50µM
CCOc1ccccc1CNCCSc1nnnn1C	none (no result: WRN helicase inh)
COC(=O)CCC(=O)OC1(C)C(=O)C2=CN(Cc3ccc(OC)cc3)C(c3ccc(OC)cc3)=CC2=C(Br)C1=O (configuration not stated)	none (no result: POLB inh)
CC(C)OCC(O)CN1CCN(CCN2C(=O)c3cccc4cccc(c34)C2=O)CC1 (configuration not stated)	POLB inh inconclusive
Cc1ccc(-n2nc3ccc(NC(=O)C(C)C)cc3n2)cc1	none
COc1cccc(NC(=O)COC(=O)c2ccc(S(=O)(=O)NCc3ccco3)cc2)c1	POLH inh 8.91µM, Pol iota inh inconclusive, POLK inh inconclusive, POLB inh inconclusive
Cc1cc2[nH]c(=O)c(=O)[nH]c2cc1S(=O)(=O)N1CCN(c2ccccc2F)CC1	none
O=C(c1ccc2c(=O)n(Cc3ccc4c(c3)OCO4)c(=S)[nH]c2c1)N1CCN(Cc2ccccc2)CC1	none (no result: WRN helicase inh, POLH inh, POLB inh)
COc1cc(NS(=O)(=O)c2cc(NC(C)=O)ccc2OC)c(OC)cc1NC(=O)c1ccccc1	POLH inh 45µM, Pol iota inh inconclusive (no result: POLB inh)
COc1ccccc1-c1cn(CC[C@@H]2CC[C@H](NC(=O)C3CCC3)[C@@H](CO)O2)nn1	none (no result: FEN1 inhibitor, POLH inh, Pol iota inh, POLK inh, POLB inh)
CCCNC(=O)CCSc1nc(-c2ccc3c(c2)OCO3)cc(C(F)(F)F)n1	none (no result: WRN helicase inh)
O=C1OC(c2ccco2)=N/C1=C\c1ccc(-c2cccc(C(F)(F)F)c2)o1	WRN helicase inh inconclusive, POLH inh 79µM
CCCn1c(N)c(N(CCOC)C(=O)c2cc(-c3ccco3)nc3ccccc23)c(=O)[nH]c1=O	POLH inh inconclusive, Pol iota inh 56µM, POLB inh 45µM
CCc1ccc2c(c1)cc(CN(C(=S)Nc1cccc(C)c1)C1CC1)c1nnnn12	Pol iota inh 100µM
COc1ccc(C(=O)Nc2ccc(-c3nc4ccccc4s3)c(Cl)c2)cc1Cl	none (no result: WRN helicase inh)
Cc1cccc(C(=O)Nc2nnc(S(=O)(=O)N(C)Cc3ccc(Cl)cc3)s2)c1	Pol iota inh 89µM (no result: WRN helicase inh)
O=C(Nc1cccc(OC(F)(F)F)c1)C1Cc2c(-c3ccco3)ccnc2O1 (configuration not stated)	none (no result: FEN1 inhibitor, POLH inh, Pol iota inh, POLK inh, POLB inh)
CC(C)CC(N)C(=O)NC(C)C(=O)O (configuration not stated)	none (no result: FEN1 inhibitor, WRN helicase inh, POLH inh, Pol iota inh, POLB inh)
CC1Cn2c(C(=O)NCc3cccc(Br)c3)cc3cccc(c32)S1 (configuration not stated)	none (no result: WRN helicase inh)
Cc1cccc(NC(=O)/C=C/c2cccs2)n1	POLK inh inconclusive, POLB inh 50µM
COC/C=C/C1=CC2=CC(=O)C(C)(OC(=O)c3ccco3)C(=O)C2=CO1 (configuration not stated)	POLB inh 28µM (no result: FEN1 inhibitor, WRN helicase inh, POLH inh, Pol iota inh, POLK inh)
Brc1ccc(-c2nc3ccccn3c2Nc2ccc3c(c2)OCCO3)o1	none (no result: WRN helicase inh)
